Each structure is given as a SMILES string. Several values for one entry are separate records, joined by “and”; a condition that tells them apart may be missing. Identical values can stand only once. The panel holds about 83,000 compounds, 20% with a hit somewhere; the sample as a whole holds those more often.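 Activity criterion: percent growth below 10, measured after cells in 96-well plates were exposed to a single compound concentration for 48 hours.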 Activity calls are given as the source filed them.

Growth data for 22 molecules are collected here from PubChem BioAssay (NCI).

Assay in all cases: NCI-60 one-dose screen, 48 h (100 = growth as untreated, 0 = no growth, -100 = all killed)
One assay concerns T-47D breast. To be noted: 10 µM.
The subject of a further assay is MDA-MB-435 melanoma. To be noted: 10 µM.
Another assay concerns SW-620 colon. The following applies: 10 µM.
In the next assay the test system is MCF7 breast.
Another assay deals with HCT-116 colon. To be noted: 10 µM.
For the next assay, the system named is HCC-2998 colon. To be noted: 10 µM.
Another assay has as its system KM12 colon. To be noted: 10 µM.
The test system of a further assay is BT-549 breast. The following applies: 10 µM.

`O=C(O)[C@@H]1[C@H]2C[C@H]3c4[nH]c5ccccc5c4CCN3C[C@@H]2CC[C@@H]1O`: the growth in the assay with T-47D breast was 114% (inactive); in the assay on MDA-MB-435 melanoma it was 113% (inactive); in the assay on SW-620 colon it was 100% (inactive); in the assay with MCF7 breast (10 µM unless noted) it was 103% (inactive); in the assay with HCT-116 colon it was 92.6% (inactive); in the assay on HCC-2998 colon, 135% (inactive). For the same molecule, in the assay on KM12 colon, the growth is 113% (inactive).
For the molecule `Oc1ccc(O)cc1`, the growth was 114% (inactive) with T-47D breast; 82.7% (inactive) with BT-549 breast; 99.7% (inactive) in the assay with MDA-MB-435 melanoma; 112% (inactive) in the assay on SW-620 colon; 107% (inactive) in the assay on HCT-116 colon; 114% (inactive) with HCC-2998 colon. In addition, in the assay with KM12 colon, the growth is 103% (inactive).
In the case of `Cc1cc(=O)cc(C)n1-c1ccccc1`, the growth in the assay on T-47D breast was 91.7% (inactive); with MDA-MB-435 melanoma it was 110% (inactive); with SW-620 colon, 107% (inactive); with MCF7 breast (10 µM unless noted), 94.4% (inactive); with HCT-116 colon, 98.4% (inactive); in the assay on HCC-2998 colon, 107% (inactive). Further, the growth in the assay on KM12 colon was 104% (inactive).
For `COc1cc2c3cc1Oc1c(OC)c(OC)cc4c1C(Cc1ccc(O)c(c1)Oc1ccc(cc1)CC3N(C)CC2)N(C)CC4` (stereo not drawn), the growth in the assay on T-47D breast is -64.6% (active); with BT-549 breast, 32.8% (inactive); in the assay with SW-620 colon, -46.8% (active); in the assay with MCF7 breast (10 µM) it was -71% (active); in the assay on MCF7 breast (100 µM), 81.8% (inactive) and -100% (active); with HCT-116 colon it was -94.7% (active). Besides, the growth was -72.7% (active) in the assay on HCC-2998 colon and 12.9% (inactive) with KM12 colon.
With `CSC[C@H](NC(=O)COc1cccc2cnccc12)C(=O)NC(Cc1ccccc1)C(O)C(=O)N1CSC[C@H]1C(=O)NC(C)(C)C` (stereo partly drawn), the growth is 111% (inactive) in the assay with T-47D breast; 103% (inactive) with MDA-MB-435 melanoma; 105% (inactive) in the assay on SW-620 colon; 114% (inactive) with MCF7 breast (10 µM unless noted); 121% (inactive) in the assay on HCT-116 colon; 108% (inactive) with HCC-2998 colon. Further, the growth with KM12 colon was 116% (inactive).
`N#Cc1ccc(OC(=O)Nc2ccc(Cl)c(Cl)c2)cc1`: the growth with T-47D breast was 27.9% (inactive); in the assay with MDA-MB-435 melanoma it was 99.3% (inactive); with SW-620 colon it was 96.2% (inactive); with MCF7 breast (10 µM unless noted), 44.5% (inactive); in the assay with HCT-116 colon, 50% (inactive); in the assay with HCC-2998 colon, 87.1% (inactive). The growth in the assay on KM12 colon was 42.9% (inactive).
For the molecule `O=S(=O)(O)C(Nc1ccccc1)c1ccccc1` (stereo not drawn), the growth in the assay on T-47D breast is 93.7% (inactive); with MDA-MB-435 melanoma it was 104% (inactive); in the assay on SW-620 colon it was 102% (inactive); with MCF7 breast (10 µM unless noted), 98.5% (inactive); in the assay with HCT-116 colon, 103% (inactive); in the assay with HCC-2998 colon it was -12.8% (active). In the assay with KM12 colon, the growth is 100% (inactive).
For the molecule `O=[N+]([O-])c1ccc(Cl)c(S(=O)(=O)O)c1`, the growth in the assay on T-47D breast is 103% (inactive); with MDA-MB-435 melanoma, 117% (inactive); with SW-620 colon, 107% (inactive); in the assay with MCF7 breast (10 µM unless noted) it was 98.4% (inactive); in the assay on HCT-116 colon, 104% (inactive); in the assay with HCC-2998 colon, 102% (inactive). Besides, the growth in the assay on KM12 colon was 105% (inactive).
In the case of `NCC(=O)CCC(=O)O`, the growth in the assay with T-47D breast was 100% (inactive); in the assay with MDA-MB-435 melanoma, 108% (inactive); with SW-620 colon it was 108% (inactive); in the assay on HCT-116 colon, 114% (inactive); in the assay with HCC-2998 colon, 97.4% (inactive); in the assay with KM12 colon, 108% (inactive).
Take `O=C1Cc2ccccc2C(=O)O1`: the growth with T-47D breast is 108% (inactive); in the assay on MDA-MB-435 melanoma, 107% (inactive); with SW-620 colon, 105% (inactive); in the assay on MCF7 breast (10 µM unless noted) it was 102% (inactive); in the assay on HCT-116 colon, 98.2% (inactive); in the assay with HCC-2998 colon it was 112% (inactive). In addition, the growth with KM12 colon is 115% (inactive).
Consider `Oc1ccc2c(c1)OCC1(O)Cc3cc(O)c(O)cc3C21` (stereo not drawn), for which the growth was 168% (inactive) in the assay on T-47D breast; 92.3% (inactive) in the assay with MDA-MB-435 melanoma; 95% (inactive) with SW-620 colon; 103% (inactive) in the assay with MCF7 breast (10 µM unless noted); 84.1% (inactive) in the assay with HCT-116 colon; 64.8% (inactive) with HCC-2998 colon. Also, the growth with KM12 colon is 96.5% (inactive).
In the case of `CCN1C(=O)/C(=C/C=C/N(C)c2ccccc2)SC1=S`, the growth is 80.5% (inactive) with BT-549 breast; 93.9% (inactive) with MDA-MB-435 melanoma; 106% (inactive) in the assay on SW-620 colon; 88.6% (inactive) in the assay with MCF7 breast (10 µM unless noted); 95.1% (inactive) in the assay on HCT-116 colon; 93.6% (inactive) in the assay with HCC-2998 colon. The growth with KM12 colon is 106% (inactive).
For `CC1(c2ccccc2)NC(=O)NC1=O` (stereo not drawn), the growth in the assay with T-47D breast is 109% (inactive); in the assay on MDA-MB-435 melanoma, 113% (inactive); in the assay on SW-620 colon it was 115% (inactive); in the assay with HCT-116 colon, 111% (inactive); in the assay on HCC-2998 colon, 102% (inactive); with KM12 colon, 112% (inactive).
Consider `CCOC(=O)c1[nH]c(C)c(C(=O)O)c1C`, for which the growth was 109% (inactive) in the assay on T-47D breast; 110% (inactive) in the assay with MDA-MB-435 melanoma; 107% (inactive) in the assay on SW-620 colon; 78.9% (inactive) in the assay on MCF7 breast (10 µM unless noted); 116% (inactive) in the assay with HCT-116 colon; 107% (inactive) in the assay with HCC-2998 colon. The growth in the assay on KM12 colon is 110% (inactive).
With `O=C1C=CC(=O)N1c1ccc(I)cc1Cl`, the growth in the assay with T-47D breast is 84.1% (inactive); in the assay with SW-620 colon, 107% (inactive); with MCF7 breast (10 µM unless noted) it was 98.1% (inactive); with HCT-116 colon, 96.9% (inactive); in the assay with HCC-2998 colon, 95.7% (inactive); with KM12 colon, 115% (inactive).
Turning to `CCCCCCCCCCCCCCCCC1CC(=O)OC1=O` (stereo not drawn), the growth is 97.4% (inactive) in the assay with T-47D breast; 101% (inactive) in the assay on MDA-MB-435 melanoma; 105% (inactive) in the assay on SW-620 colon; 98.5% (inactive) in the assay on MCF7 breast (10 µM unless noted); 114% (inactive) in the assay with HCC-2998 colon; 108% (inactive) in the assay with KM12 colon.
On to `O=[N+]([O-])c1ccc(N=Nc2ccccc2)cc1`, for which the growth with T-47D breast is 87.4% (inactive); with MDA-MB-435 melanoma it was 110% (inactive); with SW-620 colon it was 115% (inactive); in the assay on MCF7 breast (10 µM unless noted) it was 109% (inactive); with HCT-116 colon, 97.1% (inactive); in the assay with HCC-2998 colon it was 104% (inactive). For the same molecule, in the assay on KM12 colon, the growth is 96.2% (inactive).
In the case of `OCc1cccc2ccccc12`, the growth in the assay with T-47D breast is 103% (inactive); in the assay with MDA-MB-435 melanoma, 116% (inactive); in the assay with MCF7 breast (10 µM unless noted), 96.3% (inactive); in the assay on HCT-116 colon, 103% (inactive); in the assay on HCC-2998 colon it was 108% (inactive); with KM12 colon, 107% (inactive).
Regarding `O=c1[nH]nc(SC2CCCCC2)c(=O)[nH]1`, the growth was 99.6% (inactive) with T-47D breast; 105% (inactive) with MDA-MB-435 melanoma; 98.6% (inactive) with SW-620 colon; 97.5% (inactive) in the assay with MCF7 breast (10 µM unless noted); 92% (inactive) in the assay on HCC-2998 colon; 107% (inactive) with KM12 colon.
Regarding `O=C(c1ccccc1)C1CCC1`, the growth with T-47D breast was 99.7% (inactive); with MDA-MB-435 melanoma, 112% (inactive); in the assay with SW-620 colon it was 103% (inactive); in the assay on MCF7 breast (10 µM unless noted), 71.5% (inactive); in the assay with HCT-116 colon, 106% (inactive); in the assay with HCC-2998 colon, 100% (inactive). Also, the growth in the assay on KM12 colon was 105% (inactive).
For the molecule `O=C(/C=C/C(=O)c1ccccc1)c1ccccc1`, the growth is 92.4% (inactive) in the assay on T-47D breast; 100% (inactive) in the assay on MDA-MB-435 melanoma; 75.2% (inactive) with MCF7 breast (10 µM unless noted); 87.6% (inactive) in the assay on HCT-116 colon; 107% (inactive) in the assay on HCC-2998 colon; 111% (inactive) in the assay on KM12 colon.
Regarding `CN(C)CCC(=O)c1ccc(O)cc1`, the growth was 96.4% (inactive) in the assay on T-47D breast; 110% (inactive) in the assay with MDA-MB-435 melanoma; 107% (inactive) in the assay with SW-620 colon; 97.7% (inactive) in the assay on MCF7 breast (10 µM unless noted); 106% (inactive) with HCT-116 colon; 104% (inactive) in the assay with HCC-2998 colon. In addition, the growth in the assay with KM12 colon is 99.9% (inactive).
